ChEMBL document CHEMBL3988442, “University of Dundee, Small-Polar-MMV Screening Library” (2021)
The campaign covered roughly 69,000 compounds. About 950 (1.4%) showed an effect of 50% or more. This is one part of a sample in which strong results are shown more often than they occur.

Each molecule was assayed on Mycobacterium tuberculosis (assay: Cornell M. t heat shock assay; further: in the data most compounds retested in dose-response had high values).
Format: functional, organism-based
Design: dose or concentration left out as unconfirmed
`CN1CC(=O)N(c2cnn(C)c2)CC12CCN(Cc1cccnc1)C2.O=C(O)C(F)(F)F.O=C(O)C(F)(F)F.O=C(O)C(F)(F)F` (configuration not stated) was tested, and the “Percent Effect” value was -54.01%.
For `CC(C)n1nc(CN2CCOCC2)c2c1CN(C(=O)c1ccno1)C2.O=C(O)C(F)(F)F`, the “Percent Effect” value was 17.65%.
For `c1ccc2oc(CN3CCCC3c3noc(C4CC4)n3)nc2c1` (configuration not stated), the “Percent Effect” value was 17.43%.
`Cc1nc2[nH]cnc(NCCCN3CCOCC3)c-2n1` was tested, and the “Percent Effect” value was -13.88%.
For `COCc1nc(-c2ccnc(N3CCNCC3)n2)no1.Cl.Cl`, the “Percent Effect” value was 24.05%.
`O=C(Nc1cnccn1)[C@@H]1C[C@H]2OCC[C@H]2N(Cc2ccsc2)C1.O=C(O)C(F)(F)F` was tested, and the “Percent Effect” value was -23.53%.
In the case of `CCNC(=O)c1cn(C(C)(C)C)c2ncccc12`, the “Percent Effect” value is reported as 35.45%.
With `CCOCC1c2c(ncn2C)CCN1C(=O)c1cnc(C)cn1.O=C(O)C(F)(F)F` (configuration not stated) the “Percent Effect” value was 18.53%.
`COc1ccc(C)cc1CN1CCn2cccc2C1C` (configuration not stated) was tested, and the “Percent Effect” value was 86.02%.
With `Cc1nc(Cc2ccc(F)cc2)cc(C2COCCN2)n1.Cl` (configuration not stated) the “Percent Effect” value was 12.05%.
For `Cl.Cl.O=C(NCc1cncc2c1CCN(CC1CCOC1)C2)c1ccco1` (configuration not stated), the “Percent Effect” value was 5.54%.
`CCCC(=O)NCCc1cc(NC)nc(-c2ccccn2)n1` was tested, and the “Percent Effect” value was 12.39%.
With `O=C(O)C(F)(F)F.O=C(c1cnccn1)N1C[C@@H]2C[C@@H](c3nc(C4CC4)cs3)O[C@@H]2C1` the “Percent Effect” value was 1.274%.
In the case of `O=C(Cc1ccsc1)N1C[C@@H]2CN(Cc3ccoc3)CCO[C@@H]2C1.O=C(O)C(F)(F)F`, the “Percent Effect” value is reported as -1.836%.
In the case of `Cc1cnn(CC2CCCN2Cc2nc3ccccc3nc2C)c1` (configuration not stated), the “Percent Effect” value is reported as 7.151%.
For `COC(=O)Cn1c(=O)nc2n1C(=O)N(c1ccc(C)cc1)C2`, the “Percent Effect” value was 3.714%.
`O=C(O)c1ccc(SCC(=O)c2ccccc2)nc1` was tested, and the “Percent Effect” value was 25.44%.
With `CC(C)C(=O)N1CC[C@H]2N(C)CC[C@@]2(C(=O)N2CCCC2)CC1.O=C(O)C(F)(F)F` the “Percent Effect” value was 7.304%.
`Cc1nc2c(c(NCc3ccc(-c4ccccn4)s3)n1)CCNCC2` was tested, and the “Percent Effect” value was -21.22%.
In the case of `CCNC(=O)NCc1nn(CCN2CCCC2)c(=O)c2ccccc12`, the “Percent Effect” value is reported as 41.46%.
For `Cn1cccc1C(=O)N1C[C@H]2CN(CC3CC3)C(=O)[C@H]2C1`, the “Percent Effect” value was 12.5%.
In the case of `CS(=O)(=O)N1CCC(Nc2ccc(C#N)c(C(F)(F)F)c2)CC1`, the “Percent Effect” value is reported as -3.037%.
For `N[C@@H]1CCC[C@@H](Oc2ccc(F)cc2Oc2cccc(F)c2)[C@@H]1O`, the “Percent Effect” value was 1.479%.
For `CN1CCCC1c1cccc(Cc2ccc(F)cc2)n1` (configuration not stated), the “Percent Effect” value was 24.93%.
In the case of `CN(C)S(=O)(=O)NCc1nc(-c2cccc(F)c2)c(-c2ccccn2)[nH]1`, the “Percent Effect” value is reported as 62.81%.
With `Cc1cccc2c1OCCC2NCc1c(C)nn(C)c1N(C)C` (configuration not stated) the “Percent Effect” value was -4.09%.
In the case of `Cc1nnc2n1CCN(Cc1ncc(-c3ccc(Cl)cc3)o1)C2`, the “Percent Effect” value is reported as -15.98%.
With `COCc1nn(C(C)C)c2c1CCN(Cc1nccs1)C2.O=C(O)C(F)(F)F` the “Percent Effect” value was -16.62%.
With `Cc1ncc2c(n1)CN(CCCc1ccccc1)CC2` the “Percent Effect” value was 3.621%.
With `Cl.NCC1CCCCN1C(=O)Cc1cccc(Cl)c1` (configuration not stated) the “Percent Effect” value was -16.31%.
With `CN(C)CCOCC1CN(Cc2cccc(F)c2)Cc2nccn2C1.O=C(O)C(F)(F)F.O=C(O)C(F)(F)F` (configuration not stated) the “Percent Effect” value was -23.51%.
For `CN(Cc1ccc(-n2cccn2)cc1)C[C@@H]1CCCN2CCCC[C@H]12`, the “Percent Effect” value was -24.54%.
In the case of `Cc1noc(NC(=O)c2ccc(Br)s2)n1`, the “Percent Effect” value is reported as 103.3%.
`COc1c(CNC(c2nccn2C)C(C)C)c(C)nn1C` (configuration not stated) was tested, and the “Percent Effect” value was 2.612%.
`CC(C)N(C)Cc1nnc2n1CCCN(c1ncccn1)C2.O=C(O)C(F)(F)F` was tested, and the “Percent Effect” value was 11.35%.
`CCC(C)Oc1ccc(CNCCNS(C)(=O)=O)cc1Cl` (configuration not stated) was tested, and the “Percent Effect” value was 14.23%.
`COc1cc2c(cc1CNC(Cc1cccs1)c1nccs1)OCCO2.Cl` (configuration not stated) was tested, and the “Percent Effect” value was 2.723%.
`CC(C)c1nn(C)c(N(C)C)c1CNCc1ccccc1CO.Cl` was tested, and the “Percent Effect” value was 37.79%.
`c1ccc(-c2nc3c(c(NCCc4c[nH]cn4)n2)CCNC3)cc1` was tested, and the “Percent Effect” value was 103.9%.
In the case of `Cc1cc(NCCNc2ncccc2C)n2nc(C)cc2n1`, the “Percent Effect” value is reported as 16.17%.
With `CCO[C@H]1COC[C@@H]1NC(=O)c1c[nH]nc1C1CCCCC1` the “Percent Effect” value was -8.48%.
With `CC(Cn1cccn1)NCc1csc(-c2cccs2)n1` (configuration not stated) the “Percent Effect” value was 54.31%.
With `O=C(O)C(F)(F)F.c1nc2c(c(C3CC3)n1)CCN(CC1CCOC1)CC2` (configuration not stated) the “Percent Effect” value was 4.72%.
For `CC(N(C)Cc1nc2c(cnn2C)c(=O)[nH]1)C(C)(C)C` (configuration not stated), the “Percent Effect” value was 4.654%.
`COCCn1cncc1CN1CCC(C(C)=O)(c2ccccc2)CC1` was tested, and the “Percent Effect” value was -3.844%.
In the case of `N#Cc1ccc(NC2CCN(c3ncccn3)CC2)cc1Cl`, the “Percent Effect” value is reported as -23.07%.
For `CC(=O)N1N=C(c2ccccc2)OC1C(=O)NCCc1cccc(Cl)c1` (configuration not stated), the “Percent Effect” value was -5.794%.
For `Cc1ncccc1NC(=O)[C@@H]1CCO[C@@H]2CCN(c3ccccc3)C[C@@H]21.O=C(O)C(F)(F)F.O=C(O)C(F)(F)F`, the “Percent Effect” value was 12.9%.
`Cn1ccc(CN2CCCC23CCN(Cc2nccn2C)CC3)n1.O=C(O)C(F)(F)F.O=C(O)C(F)(F)F` was tested, and the “Percent Effect” value was 9.444%.
With `CCCc1ccc(OC23CCCN(CC2)C3)c(OC)c1` (configuration not stated) the “Percent Effect” value was 85.22%.
In the case of `CC(C)CN1CC[C@@H]2[C@H](CC1)N(S(C)(=O)=O)CCS2(=O)=O.O=C(O)C(F)(F)F`, the “Percent Effect” value is reported as -8.964%.
With `OCC1N(Cc2ccc(F)cc2)[C@H]2CC[C@]1(O)CC2` (some centres not stated) the “Percent Effect” value was 36.63%.
In the case of `CN(C)C(=O)[C@@H]1C[C@@H]2CCN(C3CCOCC3)C[C@H]2O1.O=C(O)C(F)(F)F`, the “Percent Effect” value is reported as -21.42%.
With `CCCN1CCCC2(CCN(Cc3cncn3C3CCCC3)C2)C1=O` (configuration not stated) the “Percent Effect” value was -6.674%.
For `CCCC1CN(CC(C)C)C(=O)c2cccnc2O1` (configuration not stated), the “Percent Effect” value was -5.035%.
`CN(C)Cc1ccc(C(=O)N2CCCC(COc3ccc(F)cc3)C2)o1` (configuration not stated) was tested, and the “Percent Effect” value was 1.225%.
In the case of `CC(Cn1cccn1)NCc1ccc(Cl)s1` (configuration not stated), the “Percent Effect” value is reported as -2.882%.
With `CC(C)c1noc(CS(=O)(=O)CC(=O)NCc2cccs2)n1` the “Percent Effect” value was 58.74%.
For `O=C(Cc1ccsc1)N1C[C@@H]2OCCN(CC3CCCO3)[C@@H]2C1.O=C(O)C(F)(F)F` (some centres not stated), the “Percent Effect” value was -30.31%.
For `Cc1cc2c(c(-c3c[nH]c(C)n3)c1)OC(CN)C2` (configuration not stated), the “Percent Effect” value was 1.503%.
For `NC1(c2nc(-c3cccs3)cc(=O)[nH]2)CCCC1`, the “Percent Effect” value was -25.86%.
`CCOCc1cnc2n1CCN(C(=O)c1cccc3c1OCCO3)C2C` (configuration not stated) was tested, and the “Percent Effect” value was 51.66%.
For `O=C(c1cccnc1SCc1ccccc1)N1CC[C@@H](O)C1`, the “Percent Effect” value was 7.782%.
For `Cc1cccc(C2(O)CCN(Cc3ccccc3N3CCCC3)CC2)c1`, the “Percent Effect” value was 106%.
For `Cc1cc(C(F)(F)F)nc(CNc2cc(C)nc3cc(C)nn23)n1`, the “Percent Effect” value was 65.55%.
With `Cc1cc(Cc2ccccc2)cc(C2CCCNC2)n1` (configuration not stated) the “Percent Effect” value was -1.453%.
For `O=C(CCCNC(=O)NCC1CCCO1)Nc1ccc(Cl)cc1` (configuration not stated), the “Percent Effect” value was 40.56%.
`c1ccc(-c2cc(CN3C[C@@H]4CC[C@H](C3)N(CC3CCC3)C4)on2)cc1` was tested, and the “Percent Effect” value was 105.8%.
With `COc1ccc(CN(C(=O)C2CCCS2)c2ccncc2)cc1` (configuration not stated) the “Percent Effect” value was 99.59%.
With `CCCN1CCC(c2nc3ccc(-c4ccccc4)cn3n2)CC1.O=C(O)C(F)(F)F` the “Percent Effect” value was -8.011%.
With `Cc1ccc(CN(CCCn2ccnc2)Cc2c(F)cccc2F)s1.O=C(O)CC(O)(CC(=O)O)C(=O)O` the “Percent Effect” value was 103.6%.
`COc1ccc(Oc2ncccc2NC(=O)N2CC[C@H](O)C2)cc1` was tested, and the “Percent Effect” value was -5.111%.
In the case of `CC(C)N1CCN(c2ccc3ccc(C(=O)NC4CCCC4)cn23)CC1.O=C(O)C(F)(F)F`, the “Percent Effect” value is reported as 67.57%.
For `NC[C@H]1CC[C@H](C(NC(=O)c2ccccn2)c2ccccn2)CC1` (some centres not stated), the “Percent Effect” value was 11.19%.
For `Cc1cnn(CC2CN(CCS(C)(=O)=O)CCO2)c1` (configuration not stated), the “Percent Effect” value was 3.305%.
In the case of `O=C(NCC1CC1)C12CC(CN1Cc1nccs1)C2`, the “Percent Effect” value is reported as 54.2%.
`O=C(NCc1ccc(F)cc1)C1CCCN(c2ccc3nncn3n2)C1` (configuration not stated) was tested, and the “Percent Effect” value was -16.16%.
With `CC(C)Nc1nc(C(=O)Nc2ccccn2)cs1` the “Percent Effect” value was 9.074%.
With `CCOC1COC2(CCN(CC3CC3)CC2)C1.O=C(O)C(F)(F)F` (configuration not stated) the “Percent Effect” value was -11.36%.
In the case of `O=C(N[C@H]1CCCC[C@@H]1O)c1ccc2nc(-c3ccccc3)[nH]c2c1`, the “Percent Effect” value is reported as 0.8647%.
For `Cc1nccc(-c2cccc(-c3ccn(CC4CCNC4)n3)c2)n1` (configuration not stated), the “Percent Effect” value was -11.22%.
With `O=C1c2cnc(N3CCCC3)nc2CN1CCc1ccc(Cl)cc1` the “Percent Effect” value was 5.842%.
`Cc1cccc(CNC(Cc2ccsc2)c2nccs2)n1` (configuration not stated) was tested, and the “Percent Effect” value was 101.9%.
For `CNc1cc(C)nc(C2CCN(CCO)CC2)n1`, the “Percent Effect” value was -3.64%.
With `CC(Cn1cncc1-c1cnn(Cc2ccccc2)c1)N1CCCCC1.Cl` (configuration not stated) the “Percent Effect” value was -9.415%.
`CC(=O)Nc1cccc(CN2CCCC2C(=O)Nc2nccs2)c1` (configuration not stated) was tested, and the “Percent Effect” value was -15.37%.
For `CCC(C)Oc1ccc(CNCCc2c[nH]cn2)cc1Cl` (configuration not stated), the “Percent Effect” value was 101.9%.
In the case of `Cc1noc(C(C)C)c1C(=O)NCCCN1CCNCC1.Cl`, the “Percent Effect” value is reported as 0.9177%.
`CCc1noc(CSc2n[nH]c(-c3ccccn3)n2)n1` was tested, and the “Percent Effect” value was 92.11%.
In the case of `CCC1CN(C(=O)c2ccc(=O)[nH]c2)CCC(=O)N1Cc1ccccc1` (configuration not stated), the “Percent Effect” value is reported as 106.1%.
`NC1(c2nc(-c3ccccc3)cc(=O)[nH]2)CCCC1` was tested, and the “Percent Effect” value was -2.897%.
`Cc1cc(N(C)Cc2ccsc2)n2nc(C)c(C)c2n1` was tested, and the “Percent Effect” value was 86.91%.
